# Data reported in the supplement of paper PMC10646978.
# ± gives the standard deviation.
# Key:
# Conditions in all cases: modulator concentration 10 µM
# [1] = tested on: RAW-Dual (murine macrophage reporter line); experiment: NF-kB reporter (SEAP) activity fold change vs agonist alone; higher = enhanced NF-kB activity
# Summary of the method: (§1)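 RAW-Dual murine macrophage reporter cells were seeded at 50 000 per well in 384-well plates and pre-incubated 1 hour at 37 °C with compound pin-transferred to 10 μM final. After 1 hour, a PRR agonist was added and cells incubated overnight. Supernatant NF-κB (SEAP, QUANTI-Blue, 620 nm absorbance) and IRF (Lucia luciferase, QUANTI-Luc, luminescence) signals were divided by the mean agonist-only control on the same plate to give fold change. Two replicate plates were averaged, with errors by propagation.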
# [2] = tested on: RAW-Dual (murine macrophage reporter line); experiment: IRF reporter (Lucia luciferase) activity fold change vs agonist alone; higher = enhanced IRF activity
# Summary of the method: as §1
# [3] = tested on: RAW-Dual (murine macrophage reporter line); experiment: viability score (confluency relative to resting cells, overnight) (fraction); higher = more viable, active = viable (0.7 or more)
# Summary of the method: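 RAW-Dual macrophages in 384-well plates were treated overnight with compound at 10 μM final. IncuCyte imaging recorded confluency, and IncuCyte software built two confluency masks across every imaged well. The viability score expresses confluency relative to resting cells and was judged against a cutoff, which a compound met only if both masks exceeded 70% of resting cells.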
# [4] = agonist: CpG ODN 1826 0.5 ug/mL
Compound,"NF-kB reporter [1, 4]",NF-kB reporter ([1]; agonist: LPS 0.1 ug/mL),NF-kB reporter ([1]; agonist: MPLA […]),IRF reporter ([2]; agonist: 3'3'-cGAMP 10 ug/mL),IRF reporter ([2]; agonist: LPS 0.1 ug/mL),IRF reporter ([2]; agonist: MPLA […]),viability score [3]
Cc1ccc(CC(=O)N2CCNC(=O)C2(C)C)cc1C,1.08 ± 0.11,1.07 ± 0.1,0.989 ± 0.031,0.865 ± 0.042,0.941 ± 0.044,0.87 ± 0.085,0.999 (active)
CC(Cc1ccc(O)c(O)c1)(NN)C(=O)O (stereo unspecified),0.957 ± 0.083,0.979 ± 0.076,0.877 ± 0.083,0.952 ± 0.03,1.24 ± 0.15,1.38 ± 0.18,1 (active)
COCC(=O)Nc1c(C(=O)Nc2ccc(OC(F)(F)F)cc2)oc2ccccc12,1.26 ± 0.1,1.24 ± 0.098,1.22 ± 0.11,1.58 ± 0.085,1.84 ± 0.17,1.85 ± 0.38,0.922 (active)
O=C1CN(CCC2=CCCCC2)C2CS(=O)(=O)CC2N1c1ccc(Cl)cc1 (stereo unspecified),1.01 ± 0.12,1.07 ± 0.089,0.849 ± 0.071,0.786 ± 0.051,0.892 ± 0.078,1 ± 0.13,1.01 (active)
CN(CCO)c1ccc2nonc2c1[N+](=O)[O-],1.39 ± 0.085,1.18 ± 0.11,1.33 ± 0.087,0.886 ± 0.034,1.28 ± 0.086,0.996 ± 0.088,1 (active)
CC(=O)Oc1c(C)cc2sc3ccccc3c(=O)c2c1C,1.06 ± 0.18,0.87 ± 0.077,0.927 ± 0.095,0.846 ± 0.032,1.25 ± 0.12,1.2 ± 0.12,0.998 (active)
COC(=O)C1=C(C)NC(C)=C(C(=O)OC(C)C)C1c1cccc2nonc12 (stereo unspecified),0.79 ± 0.062,0.942 ± 0.073,1.11 ± 0.096,0.645 ± 0.04,1.08 ± 0.07,0.967 ± 0.14,1 (active)
Brc1ccc2ncnc(N3CCOCC3)c2c1,1.17 ± 0.097,1.39 ± 0.098,1.13 ± 0.05,0.357 ± 0.087,0.515 ± 0.039,0.592 ± 0.084,1 (active)
CC1COc2c(N3CCN(C)CC3)c(F)cc3c(=O)c(C(=O)O)cn1c23 (stereo unspecified) [Prestw-237],1.46 ± 0.24,1.01 ± 0.12,1.12 ± 0.16,1.14 ± 0.033,0.8 ± 0.078,0.894 ± 0.15,0.983 (active)
COc1ccc(CNCc2cccc3ccccc23)cc1,0.715 ± 0.12,1.06 ± 0.1,1.15 ± 0.11,0.877 ± 0.035,0.945 ± 0.1,1.31 ± 0.14,0.967 (active)
O=C(NCc1nc(C2CCCCC2)cs1)c1ccc(F)cc1,0.898 ± 0.05,1.16 ± 0.11,0.918 ± 0.047,1.03 ± 0.063,1.26 ± 0.094,1.1 ± 0.09,0.931 (active)
CC#CCn1c(N2CCC[C@@H](N)C2)nc2c1c(=O)n(Cc1nc(C)c3ccccc3n1)c(=O)n2C,1.05 ± 0.14,1.13 ± 0.22,1.02 ± 0.064,0.944 ± 0.035,1.34 ± 0.38,1.14 ± 0.16,1.01 (active)
COC(=O)C1C(O)CCC2CN3CCc4c([nH]c5ccccc45)C3CC21.Cl (stereo unspecified),1.19 ± 0.28,0.917 ± 0.076,0.906 ± 0.058,0.92 ± 0.1,1.15 ± 0.25,1.23 ± 0.15,0.995 (active)
